Compound activity deposited in PubChem BioAssay by several laboratories.
MPTP inh – blocks calcium-induced mitochondrial swelling. isolated mouse mitochondria, Ca2+ swelling absorbance, 30 min. hit rate 1.4% among 360,000. inhibition, % at 10 µM. AID 602449;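 active = inhibition of 50% or more, scaled per plate between neutral and stimulator controls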;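 also: 0% = DMSO wells given calcium and 100% = 1 mM EGTA wells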
Myeloid diff 2 – compounds promoting myeloid differentiation; ER-HoxA9 myeloid progenitors, lysozyme-GFP differentiation, flow cytometry; calls only at 10 µM; hit rate 1% among 360,000;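 active = normalized GFP-positive differentiation at or above the plate's own cutoff, the solvent-only control mean plus 3 SD; inconclusive = no clear call, values can overlap the other calls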;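 also: cells exposed to compound for four days before flow analysis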
GRIN3A LBD mod – NR3A (human) ligand-binding domain modulation; NR3A LBD differential scanning fluorimetry, Tm shift; 0% = protein alone, 100% = glycine-bound protein; Tm shift relative to glycine control, % at 25 µM; hit rate 2.5% among 340,000;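 active = melting temperature shift of at least 10% of the positive control shift, at one fixed dose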
rCAG RNA binder – molecules binding r(CAG) RNA repeats; hit rate 1.3% among 370,000; AID 651821; inhibition, % at 3 µM; r(CAG) RNA repeat, TO-PRO-1 dye displacement fluorescence;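 active = inhibition above the plate cutoff, the mean of all test compounds on that plate plus 3 SD, cut at about 35% in these data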;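 also: 0% = DMSO alone and 100% = 100 µM mitoxantrone as full dye displacement; higher means more dye released from RNA so lower well fluorescence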
FAS-TE inh – FAS thioesterase (human) inhibition | recombinant FAS-TE, OMFH fluorogenic substrate, fluorescence endpoint | inhibition, % at 15 µM | hit rate 0.67% among 360,000;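 active = compounds whose normalised, plate-corrected inhibition of enzyme fluorescence in the single-dose primary screen is 50% or more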;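 also: 0% = DMSO with enzyme and 100% = substrate without enzyme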
rCAG bind conf – r(CAG) RNA repeat binding, confirmation | hit rate 70% among 4,300 | shares compounds with rCAG RNA binder | TO-PRO-1 dye displacement fluorescence | AID 652065 | inhibition, % at 3 µM;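 active = inhibition above a per-plate cutoff, the mean inhibition of sample wells plus 3 SD, cut at about 35% in these data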;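 also: loss of TO-PRO-1 fluorescence as compound displaces dye from 1x1 AA loop RNA; 0% = DMSO only wells and 100% = 100 µM mitoxantrone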
DNA CAG counter – disrupts DNA CAG TO-PRO-1 complex, flagging rCAG hits. shares compounds with rCAG RNA binder. d(CAG) DNA oligo TO-PRO-1 dye displacement, fluorescence. inhibition, % at 3 µM. hit rate 94% among 4,300;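 active = inhibition above its plate's cutoff, the mean test-well inhibition plus 3 SD, cut at about 4.8% in these data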;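 also: 0% = DNA dye mix with DMSO and 100% = 100 µM mitoxantrone; hits displace the dye from DNA and so lower well fluorescence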
DNA CAG DR – DNA CAG dye complex inhibition, dose response counter-screen. shares compounds with rCAG RNA binder. DNA CAG/GTC duplex TO-PRO-1 dye displacement fluorescence. IC50, µM. hit rate 20% among 250. AID 686960; in the data active = IC50 below about 10 µM
* marks the source's active call; other numbers are inactive results; i = inactive; ? = inconclusive; / = no result shown. The list is not random: actives were taken first. Their share in the collection is about 5.7%.

SMILES	MPTP inh	Myeloid diff 2	GRIN3A LBD mod	rCAG RNA binder	FAS-TE inh	rCAG bind conf	DNA CAG counter	others
COc1cccc(-c2nnc(Nc3nc4c(F)cccc4s3)o2)c1	49	i	-5	73*	4	67*	23*
CCn1c(COc2ccccc2)nnc1SCC(=O)CC(=O)Nc1ccccc1OC	3	i	-1	28	0	/	/
O=C(NCc1ccccc1)[C@H]1CCCN1C(=O)[C@H]1CCCN1C(=O)c1ccccc1C(F)(F)F	/	/	/	2	/	/	/
CCC(C)Oc1ccc(/C=C/c2[nH]c(=O)[nH]c(=O)c2[N+](=O)[O-])cc1OC (configuration not stated)	1	i	3	36*	-5	24	4.9*
COc1ccc([C@@H]2CC=C(C(=O)O)[C@H](c3ccccc3F)N2S(=O)(=O)c2ccccc2C)cc1	-2	i	2	41*	-10	41*	11*
O=c1cc(-c2ccccc2)nc2cc(-c3ccc(Br)cc3)[nH]n12	3	i	0	10	-2	/	/
Cc1cccc(N(C)S(=O)(=O)c2nnc(NC(=O)c3ccco3)s2)c1	2	i	2	13	-4	/	/
OC(c1ccccc1)(c1nc(-c2cccc(F)c2)cs1)C(F)(F)F (configuration not stated)	3	i	/	0	41	/	/
COc1cc(/C=C/C(=O)c2c(O)ccc3c(C)cc(=O)oc23)ccc1O	-3	i	-2	25	-1	/	/
O=C(/C=C/c1ccco1)c1cccnc1	0	i	3	36*	-2	10	5.2*
O=C(Nc1ccc(NC(=O)c2cccs2)cc1Cl)c1ccco1	-2	i	4	1	3	/	/
CC(C)c1cc(Cn2c3ccccc3c(=O)n2C(C)Cn2cc(-c3ccccc3)nn2)on1 (configuration not stated)	-1	i	/	0	/	/	/
COc1ccc2ccccc2c1C=NNC(=O)CN1CCN(Cc2ccccc2)CC1	/	/	/	0	/	/	/
CC1(C(=O)NS(=O)(=O)c2cccc(Cl)c2)CCN1C(=O)CCc1ccc(Cl)cc1Cl (configuration not stated)	2	i	/	54*	-3	52*	16*
